# Experimental data from publication PMC9574860, “Chemical Toolkit for PARK7: Potent, Selective, and High-Throughput” (Journal of Medicinal Chemistry, 2022).
# The whole screen tested about 7,900 compounds, of which about 400 (5.1%) showed an effect of 50% or more. For the sample, strong results were picked, then their nearest neighbours and some compounds at random.
# Biological target: Parkinson's disease protein 7 (PARK7/DJ1) (human, UniProt Q99497)
# Experiment: primary screen, percent inhibition; read as competition with a fluorescent probe by fluorescence polarization; higher = more effect of the substance
# Conditions: 100 µM
# Description: The screen was conducted using the conditions as described above in 1536-well plates (Corning 3724) with a reaction volume of 8 μL per well. The compound library containing 7887 covalent fragments was purchased at Enamine Ltd. and received as 100 mM DMSO stocks in 384 well LDV Echo plates (Labcyte LP-0200). Stock solutions of 0.26 μM PARK7 and 80 nM JYQ-107 were prepared. Using a Labcyte Echo550 acoustic dispenser, 8 nL of the DMSO stock solution of the library compounds was transferred from the source plates into the empty 1536-well screening plates to obtain a 100 μM final compound concentration. Next, PARK7 (6 μL, final concentration 0.2 μM) was dispensed using a Biotek MultiflowFX liquid dispenser and incubated for 2 h, followed by dispensing the probe JYQ-107 (2 μL, final concentration 20 nM). After 2 h incubation, the FP signal was recorded on a BMG Labtech PHERAstar plate reader (λex/em 480/520 nm). The relative loss of FP signal compared with reference controls was used to calculate the remaining enzyme activity.
# Sequence of Parkinson's disease protein 7 (PARK7/DJ1) (Q99497 whole entry, looked up): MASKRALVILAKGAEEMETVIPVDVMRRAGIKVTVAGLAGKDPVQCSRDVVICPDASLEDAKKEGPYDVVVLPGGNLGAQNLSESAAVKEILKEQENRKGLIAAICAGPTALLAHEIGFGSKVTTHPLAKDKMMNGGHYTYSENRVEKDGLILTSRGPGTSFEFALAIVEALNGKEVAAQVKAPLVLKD
row,Compound,Inhibition % [%]
1,COc1cc2c(B3OC(C)(C)C(C)(C)O3)cn(C)c2cn1,6.59
2,CC1Cc2ccccc2N1C(=O)CCl (stereo not shown),8.22
3,Cl.NC1C=CS(=O)(=O)C1 (stereo not shown),9.63
4,N#Cc1ccc(Cl)cn1,8.27
5,Cc1cc(C(=O)CCl)c(C)n1-c1ccc(F)cn1,5.68
6,Sc1nncc(-c2cccs2)n1,94.3
7,N#CC(=Cc1ccncc1)C(=O)Nc1cccc(Cl)c1,10.5
8,Cn1cc(C=CC(=O)N2CCc3ccccc32)cn1,3.76
9,C=CC(=O)NCc1cnn2ccccc12,19.8
10,O=C(CCl)Nc1ccc2c(c1)OC(F)(F)O2,37.9
11,CN1CCN(c2cccc(C#N)n2)CC1,5.08
12,O=C(O)c1ccc(CS)c(F)c1,82.7
13,CC1CC(Sc2nnc(-c3ccco3)o2)C(=O)O1 (stereo not shown),1.96
14,Cc1ccc(Cl)c(OCC2CO2)c1 (stereo not shown),7.81
15,C=CC(=O)NCCC1CCOC1 (stereo not shown),4.58
16,CN(Cc1cccc(C(F)(F)F)c1)C(=O)CCl,37.1
17,O=C1CCCc2cc(C(=O)CCl)ccc2N1,86.5
18,C=CC(=O)NCC1CCCc2ccccc21 (stereo not shown),4.88
19,O=C(Cc1ccccc1Cl)N1CCCCC1C1OCCO1 (stereo not shown),14.3
20,Cc1noc2ncc(S(=O)(=O)OCC(F)(F)F)cc12,18.2
21,Cl.O=C(CCl)Nc1ccccn1,14.1
22,O=C(c1cccnc1S)N1CCOC2(CCCC2)C1,6.34
23,COc1ncc(B2OC(C)(C)C(C)(C)O2)cn1,4.41
24,C=CC(=O)N(C)CC(=O)Nc1csc(C)n1,7.47
25,COc1ccc(F)cc1S(=O)(=O)n1ccnc1C,3.76
26,CC1CC(N2CCN(C)c3ccccc3C2)C(=O)O1 (stereo not shown),0.987

row,Compound,Inhibition % [%]
1,O=C(CCl)N1CCOC1=O,31.6
2,N#Cc1cccc(N2CC(O)CC2c2ccccc2)n1 (stereo not shown),96.9
3,C=CC(=O)NCC1CCC=CO1 (stereo not shown),6.04
4,Clc1ccc(Cl)c(OCC2CO2)c1 (stereo not shown),5.37
5,C=CC(=O)NCc1ccc2c(c1)CCO2,9.41
6,N#Cc1nccnc1N1CCc2c(F)ccc(F)c2C1,41
7,CCn1ncnc1NS(=O)(=O)c1cccc(S(=O)(=O)F)c1,99
8,Cc1ccoc1C=C(C#N)C(=O)NCCc1ccccc1,0.974
9,COCc1ccc(CNC(=O)CCl)cc1,6.87
10,O=C(CCCl)Nc1ccc2c(c1)OCCO2,7.65
11,Cc1ccc(C=CS(=O)(=O)Nc2cc(C)nn2C)cc1,20
12,O=C(CCl)C1CCCCO1 (stereo not shown),94.5
13,CC1(C)OB(c2ccc(Cl)cc2)OC1(C)C,4.5
14,C=CC(=O)Nc1cccc(C(F)(F)F)c1,9.31
15,O=C(CCl)Nc1ccccc1C(=O)Nc1ccccc1,10.5
16,C=CC(=O)NC1CC(C(C)(C)C)C1 (stereo not shown),14
17,O=C(CCl)Nc1cccc(S(=O)(=O)N2CCCC2)c1,7.91
18,NS(=O)(=O)c1cccc(NC(=O)CCCl)c1,4.37
19,N#Cc1ncn(CC(=O)N(C2=CCCCC2)C2CC2)n1,29.4
20,N#Cc1cccc(F)n1,4.58
21,CC1(C)OB(c2cc3ccccc3cc2Br)OC1(C)C,11.9
22,CN(C(=O)C(C#N)=Cc1ccco1)c1ccc(F)cc1,8.11
23,Cc1oc(C(=O)O)cc1C(=O)CCl,92.2
24,O=C(C=CC1=CCCC1)N1CCCC(N2CCNC2=O)C1 (stereo not shown),28
25,O=S(=O)(F)c1ccc(C(F)(F)F)cn1,6.36
26,O=C(CCl)c1cscn1,101

row,Compound,Inhibition % [%]
1,O=C(N1CCC1c1ccccc1)n1ccnc1 (stereo not shown),11.7
2,CS(=O)(=O)c1ccc(C(=O)CCl)cc1,87.3
3,CC(=O)Nc1nn(C)cc1S(=O)(=O)F,14.8
4,O=S(=O)(F)c1ccc2ccccc2n1,69.3
5,COc1ccc(CNC(=O)n2ccnc2)cc1OC,6.72
6,NS(=O)(=O)c1cccc(S(=O)(=O)F)c1,94.3
7,C=CC(=O)N(C)C1C(C)CCCC1C (stereo not shown),5.45
8,CC1(C)OB(c2cccc3occc23)OC1(C)C,10.2
9,CN(C)CCn1c(S)nc2ccccc2c1=O,82.9
10,C=CC(=O)NCCc1nnc2n1CCCCC2,8.54
11,CN(CCOc1ccc(Cl)cc1)C(=O)CCl,63.6
12,C=CC(=O)Nc1cccc2c1CN(CC(C)C)C2,8.44
13,COc1ccc(OC)c(C(=O)CCl)c1,11.8
14,CC1(C)OB(c2cccc(Cl)c2)OC1(C)C,-3.11
15,C=CC(=O)NC1CC(OCC)C12CCCC2 (stereo not shown),8.99
16,O=c1[nH]c(S)nc2[nH]ncc12,4.43
17,Cc1nn(C)c(Cl)c1C=CC(=O)N1CCC(CN)CC1.Cl,15.7
18,C#Cc1ccc(C=C(C#N)C(=O)Nc2ccncc2)cc1,73.3
19,CCC(C)c1ccc(NC(=O)CCl)cc1 (stereo not shown),99.1
20,CCN(Cc1ccc(Br)s1)C(=O)CCl,12.9
21,C=CC(=O)N1CCC2(CCSCC2)CC1,5.26
22,Cc1ccc(C(=O)O)cc1B1OC(C)(C)C(C)(C)O1,9.09
23,N#Cc1nccn1Cc1cccc(F)c1F,4.63
24,C=CC(=O)Nc1cc2ccccn2n1,30.2
25,C=CC(=O)N1C[C@H](F)C[C@H]1C(=O)N1CCOCC1,10.5
26,CS(=O)(=O)c1ccc(NC(=O)CCl)cc1,51.8

row,Compound,Inhibition % [%]
1,O=S(=O)(F)Cc1ccccc1Cl,7.95
2,N#CC(=Cc1cc2cc(F)ccc2o1)C(N)=O,6.05
3,COc1ccccc1C(=O)Nc1cccc(S(=O)(=O)F)c1,4.59
4,C=CC(=O)N1CC(C(C)C)c2ccccc21 (stereo not shown),5.57
5,Cc1cc(C(=O)CCl)c(C)n1-c1ccccn1,71.3
6,Cc1cc(B2OC(C)(C)C(C)(C)O2)ccc1N,8.63
7,C=CC(=O)N(C)Cc1cc2ccccc2o1,5.57
8,Cn1c(=O)c2c(ncn2CCS(=O)(=O)F)n(C)c1=O,7.95
9,C=CC(=O)N1CCCC(CC#N)C1 (stereo not shown),5.07
10,CSc1ccc(C(=O)CCl)cc1NC(C)=O,37.7
11,Cl.O=S(=O)(F)CCNc1ccc(Cl)cc1,66
12,N#Cc1ncn(CCCOc2ccc(Cl)cc2)n1,9.73
13,O=S(=O)(C=Cc1ccccc1)Nc1ccc(F)cn1,6.27
14,Cn1cc(C(C)(C)C(=O)Nc2cccc(S(=O)(=O)F)c2)cn1,88.2
15,N#Cc1nc(-c2ccco2)oc1N1CCNCC1,9.97
16,CN(CC(=O)Nc1ccccc1C(F)(F)F)C(=O)CCl,17.5
17,CN(Cc1cccc(F)c1)C(=O)CCl,44.5
18,C=CC(=O)NCc1cc(C)on1,8.31
19,CC1(C)OB(c2cccc(N)c2)OC1(C)C,12.8
20,O=C(O)c1csc(NS(=O)(=O)C=Cc2ccccc2)c1,62.5
21,CCn1nc2c(cc1=O)CN(C1CC(C)OC1=O)CC2 (stereo not shown),61.4
22,CNC(=O)Cn1nc(-c2ccc(F)cc2)oc1=O,16.9
23,CC(CC(O)c1ccccc1)NC(=O)c1cccnc1S (stereo not shown),5.61
24,C=CC(=O)NCC1CCCSC1 (stereo not shown),13.8
25,O=C(c1ccccc1)N1CCCC(CS(=O)(=O)F)C1 (stereo not shown),71.4
26,Cc1cc(C)n(S(=O)(=O)c2ccc(C)c(C)c2)n1,3.92

row,Compound,Inhibition % [%]
1,NC(=O)C1CCCN(C(=O)CCl)C1 (stereo not shown),35.5
2,CCc1nc(C#N)cc(NC2CSC2)n1,-3.02
3,Cc1cc(C)nc(S)n1,17.2
4,C=CC(=O)NCc1ccc(CN2CCCCCC2)cc1,13.2
5,O=C(CCCl)Nc1cccc(F)c1,5.31
6,O=C(O)c1csc(C(=O)CCl)c1,102
7,O=C(CCl)Nc1ccc(NC(=O)c2cccs2)cc1,28
8,COc1ncc(S(=O)(=O)F)cn1,31.2
9,CN(CCC1CCOCC1)c1nc2ccccn2c1C#N,5.08
10,C=CC(=O)NCC1OCCc2ccccc21 (stereo not shown),7.98
11,O=C(O)Cc1ccccc1CS,89.6
12,O=C(CCl)Nc1ccc(S(=O)(=O)C(F)F)cc1,65.8
13,CC1CC(Sc2ncnc3ccccc23)C(=O)O1 (stereo not shown),4.79
14,O=C(CCl)Nc1ccc(F)c(Cl)c1,21.3
15,C=CC(=O)Nc1ccc(Cl)cc1,5.59
16,C=CC(=O)NCC1CCC2(CCCC2)O1 (stereo not shown),4.84
17,Cl.NCC1OB(O)c2ccccc21 (stereo not shown),3.67
18,Cc1ccccc1CCNC(=O)Cn1cnc(C#N)n1,4.99
19,CC(NC(=O)Cn1cnc(C#N)n1)c1ccc(F)cc1F (stereo not shown),1.26
20,O=C(O)c1ccc(S(=O)(=O)F)c(Cl)c1,94.7
21,C=CC(=O)N(C)CC(=O)N1CCOCC1,16.7
22,N#Cc1[nH]c2ccccc2c1N,72.9
23,O=C(NCCS(=O)(=O)F)c1ccccc1,13.4
24,Cn1ncc(C(=O)CCl)n1,95.3
25,O=C(Nc1ccc2c(c1)COC2)c1cccnc1S,2.52
26,CCN1CCN(c2oc(-c3ccco3)nc2C#N)CC1,9.73
